Most compounds without a hit are left out; they make up all but 2% or so of the library.
MBD2 DNA inh – MBD2-methylated oligo binding inhibition; Q9UBB5; TR-FRET, MBD2 binding to methylated oligonucleotide; inhibition, % at 4.4 µM; 370,000 compounds, 0.31% hits; AID 686964; in the data active means inhibition above about 13%
UHRF1 binding – human UHRF1 methylated DNA binding inhibitors | UHRF1 binding to methylated oligo, TR-FRET | 370,000 compounds, 0.75% hits | inhibition, % at 4.4 µM | Q96T88; in the data active means inhibition above about 21%;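 further: UHRF1 SRA domain binding a hemimethylated CpG hairpin DNA probe; 0% = median of test compound wells and 100% = reference inhibitor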
LEDGF integ inh – blocks HIV-1 LEDGF/p75-dependent DNA integration | TR-FRET IN-LEDGF/p75 DNA integration, Eu/Cy5 | inhibition, % at 3.7 µM | 370,000 compounds, 0.64% hits | AID 743269;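 active means inhibition above the screen-wide mean plus 3 SD, cut at about 13% in these data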;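 further: signal is the Cy5 over europium emission ratio at 671 and 618 nm; 0% = plate median of compound wells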
Rin1 Abl inh – blocks binding of human Rin1 to Abl; TR-FRET Rin1/Abl binding, biochemical; inhibition, % at 7.35 µM; P00519+Q13671; 360,000 compounds, 0.4% hits; in the data active means inhibition above about 5%, passing the limit was not always enough
Target sequence (P00519 whole entry, looked up): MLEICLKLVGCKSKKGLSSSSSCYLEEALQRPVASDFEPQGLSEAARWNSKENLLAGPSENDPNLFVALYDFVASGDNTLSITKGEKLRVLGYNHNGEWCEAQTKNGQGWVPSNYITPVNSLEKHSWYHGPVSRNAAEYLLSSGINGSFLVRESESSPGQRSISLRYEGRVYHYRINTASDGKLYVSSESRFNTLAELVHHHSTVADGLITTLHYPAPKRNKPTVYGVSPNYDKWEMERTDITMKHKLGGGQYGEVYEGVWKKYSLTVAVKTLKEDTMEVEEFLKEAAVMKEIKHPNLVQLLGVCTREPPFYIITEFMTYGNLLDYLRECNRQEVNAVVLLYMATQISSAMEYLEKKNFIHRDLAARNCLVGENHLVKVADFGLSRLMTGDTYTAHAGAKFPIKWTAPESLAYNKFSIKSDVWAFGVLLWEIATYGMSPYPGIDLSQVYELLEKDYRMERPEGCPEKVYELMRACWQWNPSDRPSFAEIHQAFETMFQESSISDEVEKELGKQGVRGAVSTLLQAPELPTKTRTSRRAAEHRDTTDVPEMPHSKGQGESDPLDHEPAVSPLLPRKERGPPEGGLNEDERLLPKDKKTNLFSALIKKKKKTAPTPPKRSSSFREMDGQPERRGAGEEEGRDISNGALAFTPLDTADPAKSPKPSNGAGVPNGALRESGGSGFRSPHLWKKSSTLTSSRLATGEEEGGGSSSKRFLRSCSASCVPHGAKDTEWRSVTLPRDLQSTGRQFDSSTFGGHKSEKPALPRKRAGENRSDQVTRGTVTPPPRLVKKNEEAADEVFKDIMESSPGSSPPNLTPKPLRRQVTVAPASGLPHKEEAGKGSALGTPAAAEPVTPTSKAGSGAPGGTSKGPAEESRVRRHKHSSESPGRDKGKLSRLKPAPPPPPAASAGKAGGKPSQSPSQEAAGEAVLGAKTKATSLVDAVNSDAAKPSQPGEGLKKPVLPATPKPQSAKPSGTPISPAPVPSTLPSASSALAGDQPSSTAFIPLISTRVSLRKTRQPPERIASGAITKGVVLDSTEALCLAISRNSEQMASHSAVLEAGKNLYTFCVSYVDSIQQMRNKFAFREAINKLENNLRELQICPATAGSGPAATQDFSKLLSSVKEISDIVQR
Target sequence (Q13671 whole entry, looked up): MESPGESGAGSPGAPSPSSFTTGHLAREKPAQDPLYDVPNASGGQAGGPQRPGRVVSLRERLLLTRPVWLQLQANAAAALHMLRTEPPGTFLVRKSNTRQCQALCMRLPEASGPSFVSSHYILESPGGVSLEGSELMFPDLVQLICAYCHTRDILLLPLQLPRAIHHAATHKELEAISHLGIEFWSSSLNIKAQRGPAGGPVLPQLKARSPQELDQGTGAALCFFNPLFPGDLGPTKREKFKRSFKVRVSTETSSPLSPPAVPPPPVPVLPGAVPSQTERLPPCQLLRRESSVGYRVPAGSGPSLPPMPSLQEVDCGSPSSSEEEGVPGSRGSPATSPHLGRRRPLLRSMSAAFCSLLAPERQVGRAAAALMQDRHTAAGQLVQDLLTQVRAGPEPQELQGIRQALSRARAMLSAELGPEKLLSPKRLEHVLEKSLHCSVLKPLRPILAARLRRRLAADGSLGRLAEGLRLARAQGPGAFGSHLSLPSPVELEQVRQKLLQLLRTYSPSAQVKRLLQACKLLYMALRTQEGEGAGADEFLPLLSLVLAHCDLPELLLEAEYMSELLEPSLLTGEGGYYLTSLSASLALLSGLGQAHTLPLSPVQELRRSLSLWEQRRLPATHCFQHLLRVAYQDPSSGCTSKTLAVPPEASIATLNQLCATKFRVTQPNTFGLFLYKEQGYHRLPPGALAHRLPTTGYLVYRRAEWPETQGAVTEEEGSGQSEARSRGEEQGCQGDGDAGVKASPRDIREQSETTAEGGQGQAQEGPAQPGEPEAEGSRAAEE
TCR CD3 inh – inhibitors of human TCR-CD3 interaction. TAMRA-labeled TCR probe fluorescence, biochemical. inhibition, % at 9.4 µM. 360,000 compounds, 0.37% hits. AID 651800; in the data active means inhibition above about 19%;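 further: recombinant mutant TCR 2C K166C tagged with TAMRA read by polarization; 0% = receptor in buffer alone and 100% = receptor with positive control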
Starred values were filed as active, the others as inactive; · = no result shown.

SMILES | MBD2 DNA inh | UHRF1 binding | LEDGF integ inh | Rin1 Abl inh | TCR CD3 inh
CC1(C(=O)Nc2ccc3c(c2)OCCO3)CN(S(C)(=O)=O)CC(=O)N1C1CCCCCC1 (stereo not drawn) | 3 | 7 | -1 | · | -6
CC(C)(C)OC(=O)C[C@@H]1C/C=C\C[C@@H](CC(=O)NCCO)C(=O)NCCOC1=O | -1 | 2 | 18* | 0 | -3
C=CCN(c1ccc(C(=O)NCCN2CCOCC2)cc1)S(C)(=O)=O | -2 | 29* | 3 | 2 | 2
COCCSc1nc2c(c(=O)[nH]c(=O)n2C)n1Cc1cccc(C)c1 | 0 | 2 | -1 | 11* | -3
Cc1ccc(S(=O)(=O)NC(=O)Nc2ccc(N(C)C)cc2)cc1 | -2 | 4 | 26* | 1 | 6
CC#CCN1c2ccccc2[C@]23C[C@@H](C(=O)OC)N(C(=O)NCCBr)C2=NC(C(=O)OC)=C(C(=O)OC)[C@H]13 | 4 | -4 | 6 | 1 | 1
CCOc1ccc(C(=O)NCC(C)NC(=O)c2ccc(OCC)cc2)cc1 (stereo not drawn) | 6 | 24* | 4 | 0 | -3
CCc1nnc(NC(=O)CCC(=O)N2CCC(Cc3ccccc3)CC2)s1 | 0 | 0 | -1 | 3 | 2
Cc1occc1-c1nnc(SCC(=O)Nc2nc3ccccc3s2)o1 | -1 | 23* | 3 | -2 | 5
CCCc1nc2c(C)cc(Br)cn2c1Cc1ccccc1OC | 9 | 22* | 0 | · | -8
Cc1ccc(C)c(N2C(=N)S/C(=C\c3ccc(-c4ccccc4C(=O)O)o3)C2=O)c1 | 11 | 21* | -4 | -1 | -3
O=C(CC1C(=O)NCCN1C(=O)Nc1ccccc1)Nc1cccc(Cl)c1 (stereo not drawn) | 5 | 33* | -2 | -1 | 2
COc1ccc(CNC(=O)c2cc(S(=O)(=O)N3CCCCC3)ccc2N2CCOCC2)cc1OC | 1 | 30* | -3 | 3 | 3
CCCCC(=O)NC(c1ccccc1OC)c1ccc2cccnc2c1O (stereo not drawn) | 2 | -4 | -8 | 2 | -11
CCCCc1c(-c2ccccc2OC)ncn1Cc1ccc(OC)cc1 | -1 | 3 | 1 | · | 10
CCOC(=O)c1c(/N=C/N(C)C)sc2c1CCC2 | 4 | 95* | -1 | -4 | -3
O=S1(=O)CC(N2CCCCC2)CN1C1CCCCC1 (stereo not drawn) | -2 | 1 | 1 | 0 | -4
COCCN1C(=O)COc2ccccc2C1C(=O)Nc1c(C)cccc1C (stereo not drawn) | 6 | 21* | 0 | · | 0
O=C(NCc1ccccc1)c1cc(C2COCCN2S(=O)(=O)c2ccccc2)on1 (stereo not drawn) | -2 | -1 | 1 | -3 | 7
Cc1ccc(CNC(=O)C2CCC(=O)N(C3CC3)C2)cc1 (stereo not drawn) | -3 | 0 | 1 | 4 | 7
Oc1cc(Br)ccc1C=Nc1ccc(N2CCCCC2)cc1 | -3 | -1 | 6 | 3 | 5
COc1ccc(NC(=O)CSc2nnc(NC(=O)C3CCC3)s2)c(OC)c1 | 3 | 3 | -5 | 0 | -5
CCN1C(=O)CS/C1=C(\C#N)S(=O)(=O)c1ccccc1 | -6 | -2 | 1 | -3 | -27
CC1=C(C(=O)N(C(C)C)C(C)C)CC(CC(=O)NCc2cccc3ccccc23)C(=O)N1CCC1=CCCCC1 (stereo not drawn) | 3 | 1 | -4 | 6 | -7
COc1ccc(OCc2cc(C(=O)NC(C)Cn3cncn3)no2)c(Cl)c1 (stereo not drawn) | 9 | 27* | 7 | 2 | 9
SMILES | MBD2 DNA inh | UHRF1 binding | LEDGF integ inh | Rin1 Abl inh | TCR CD3 inh
CCC(C#Cc1ccccc1)N(C)C(N)=NC(=O)/C=C/c1ccccc1 (stereo not drawn) | 1 | -1 | 7 | · | ·
COC(=O)c1ccc2nc(-c3ccc(Cl)cc3)c(Cc3ccc(OC)cc3C)n2c1 | 10 | 25* | 1 | · | -5
CN(CC(=O)Nc1cccc(F)c1)C(=O)c1cn(-c2ccccc2)nc1-c1ccccc1 | 4 | 24* | -2 | -2 | -7
CC(=O)Oc1cc(C(=O)OCC(=O)NC23CC4CC(CC(C4)C2)C3)cc(OC(C)=O)c1OC(C)=O | 8 | 15 | 44* | 9.8* | 49*
Cc1cc(CSc2ccccc2)ccc1NC(=O)c1ccc(Br)cc1 | -3 | 33* | 0 | -1 | 0
C[C@@H]1CN([C@H](C)CO)C(=O)c2cc(C#CC3CCCCC3)cnc2O[C@H]1CN(C)Cc1cccnc1 | 9 | 23* | 3 | 0 | -5
CC1=C(C#N)C(=O)NC(=O)/C1=C/c1ccc(-c2ccc(S(N)(=O)=O)cc2)o1 | 21* | 1 | 1 | -4 | -8
Cc1ccc(C(CNS(=O)(=O)c2cc(F)ccc2F)N2CCN(C)CC2)cc1 (stereo not drawn) | 0 | 1 | -1 | -3 | -4
CC1=NN(c2ccccc2)C(=O)C1=Cc1ccccc1 | 5 | 16 | 12 | 29* | 2
Cc1c(Cl)c([N+](=O)[O-])nn1CCCC(=O)N1CCN(c2ccccc2)CC1 | -4 | 31* | 1 | 1 | 5
COC(=O)[C@@H]1Cc2c([nH]c3ccccc23)C(C)(C)N1C(=O)CCl | -7 | 1 | -1 | 0 | -3
O=C1NC(Cc2ccccc2)c2nc3ccc(Br)cc3c(=O)n2-c2cc(Cl)ccc21 (stereo not drawn) | 4 | 4 | -4 | · | 3
CC(C)CCn1nnnc1C(c1ccc(F)cc1)N1CCC(C(N)=O)CC1 (stereo not drawn) | 7 | 22* | 3 | 0 | 5
CCCc1nc2c(C)cc(Br)cn2c1Cc1cccc(Cl)c1 | 9 | 24* | 0 | · | -4
O=C(NCCO)c1cc(-c2cc(C(=O)NCCO)c3ccccc3n2)nc2ccccc12 | 2 | -2 | -1 | -2 | -2
CCC(C)NC(=O)Cn1cnc2sc(C)c(S(=O)(=O)N3CCCCC3)c2c1=O (stereo not drawn) | -3 | 0 | -2 | -1 | 4
COc1ccc2nc(NC(=O)c3ccccc3C(=O)O)sc2c1 | -1 | -3 | -1 | 2 | -7
CCC(C)NC(=O)c1ccccc1NC(=O)Nc1ccccc1 (stereo not drawn) | 2 | 27* | -1 | 3 | 5
CCc1cc(Cn2nc(-c3ccccc3)cc2C(=O)O)on1 | 3 | 80* | 1 | 1 | 1
O=C(OCC(=O)N1CCCc2ccccc21)c1cc(Br)ccc1O | 5 | 1 | -5 | -2 | -3
COC(=O)[C@]12C[C@H](CC(=O)N3CCN(C(=O)c4ccco4)CC3)C(=O)N(CCc3ccc(OC)c(OC)c3)C1=C[C@H](C(C)(C)C)O[C@@H]2C | -3 | 1 | -2 | · | ·
CC1CCCN(C(=O)Cn2nnc(-c3ccc([N+](=O)[O-])cc3)n2)C1 (stereo not drawn) | 1 | 29* | -2 | -1 | -6
Cc1ccc(S(=O)(=O)N2CCCCC2)c2nsnc12 | 9 | 24* | 2 | -1 | 2
CC(=O)NC(Cc1ccccc1C)C(=O)NC1CCN(c2c3c(nc4ncnn24)CCC3)CC1 (stereo not drawn) | -3 | 39* | 2 | · | 3
CC1(C(=O)NS(=O)(=O)Cc2ccccc2)CCN1C(=O)C1(c2ccc(Cl)cc2)CCC1 (stereo not drawn) | 3 | 20 | 2 | 5 | 2
CCOC(=O)C1CCN(C(=O)CSc2nccc(C)n2)CC1 | -4 | 65* | -4 | 0 | 2
Oc1ccc(CN2CCCCC2)c2cccnc12 | -3 | 0 | -10 | 2 | -2

Screening data: PubChem, The Scripps Research Institute Molecular Screening Center
